From PubChem BioAssay (Tox21) come the findings set out here.

The nature of experiment [1]: Nuclear factor erythroid 2-related factor 2/antioxidant responsive element (Nrf2/ARE) small molecule agonists: luciferase reporter gene qHTS assay in human keratinocytes (AID 1919969). Note: nearly all actives have a fitted effect of over 35% in size. Note: potency is the fitted concentration of half-maximal effect. In general terms: A reporter such as luciferase makes a cellular process visible.
In experiment [2] the target is Gonadotropin-releasing hormone receptor (Homo sapiens) (UniProt P30968). Put plainly: Human gonadotropin-releasing hormone receptor (GnRHR) small molecule agonists, calcium flux assay in GnRHR-HEK293 cells (AID 1920063). Note: nearly all actives have a fitted effect of over 35% in size. The essentials:
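Fluorescence kinetics (480 nm excitation, 540 nm emission; 3 min, 1 s steps) report calcium mobilisation in human GnRHR-HEK293 cells in agonist mode. Dye incubation: 1 h, 37 C.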
(In general: Calcium flux is commonly read through the fluorescence of an indicator in the cells.)

For experiment [3], the target named is KiSS-1 receptor (Homo sapiens) (UniProt Q969F8). Put plainly: Human kisspeptin (KISS1R) small molecule agonists, calcium flux assay in KISS1R-HEK293 cells (AID 1920064; active = well fitted activation curve with a large enough effect in the repeat runs). The essentials:
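Measures KISS1R agonism through calcium-sensitive dye fluorescence in stably transfected HEK293 cells, read for 3 min after pin-tool compound delivery; 15-point titrations in triplicate.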

Experiment [4] can be described thus: G protein-coupled receptor (GPCR) small molecule agonists, calcium flux assay: HEK293 wild type cell line counter screen (AID 1920065). Note: potency is the fitted concentration of half-maximal effect. A digest of the protocol:
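Readout: fluorescence at 480 nm excitation/540 nm emission, sampled at 1 s intervals for 3 min. Cells had been cultured 18 h, then dye-loaded 1 h at 37 C before compound or ATP addition.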

Experiment [5] in a line: p53 small molecule agonists, cell-based qHTS assay with human liver microsomes (AID 1963577). A digest of the protocol: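 p53RE-bla reporter cells were pre-incubated 5 h at 37 C, then treated with compounds plus human liver microsomes (0.5 mg/mL final) and NADPH (0.5 mg/mL final) for 16 h at 37 C. Beta-lactamase activity was read by LiveBLAzer fluorescence after 2 h at room temperature.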

Experiment [6] in a line: p53 small molecule agonists, cell-based qHTS assay with human liver microsomes: qHTS cell viability counter screen (AID 1963579). Note: nearly all actives have a fitted effect of over 45% in size. The essentials: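 p53RE-bla cells (4,000/well) were pre-incubated 5 h at 37 C, then given compounds in DMSO plus human liver microsomes (0.5 mg/mL final) and NADPH (0.5 mg/mL final) for 16 h at 37 C. Viability was read by CellTiter-Glo luminescence.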

Experiment [7] is described as follows: p53 small molecule agonists, cell-based qHTS assay: qHTS cell viability counter screen (AID 1963581). Note: nearly all actives have a fitted effect of over 45% in size. Note: potency is the fitted concentration of half-maximal effect. The essentials:
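In the same plates used for the p53 bla reporter, HCT-116 cells given compounds for 16 h at 37 C received CellTiter-Glo; luminescence was recorded 30 min later at room temperature.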

Experiment [8] in a line: p53 small molecule agonists, cell-based qHTS assay (AID 1963582; active = well fitted activation curve with a large enough effect in the signal ratio in the repeat runs, not every such curve was filed as active; the % refers to the signal ratio). A digest of the protocol:
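Compounds are pin-transferred in DMSO onto p53RE-bla cells and incubated 16 h at 37 C. The B/G FRET beta-lactamase substrate is then applied for 2 h at RT and fluorescence recorded.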
Background: Quantitative high-throughput screening tests each substance at several concentrations.

In experiment [9] the target is 5-hydroxytryptamine receptor 2A (Homo sapiens) (UniProt P28223). The experiment is described as follows: 5-hydroxytryptamine receptor 2A (HTR2A) small molecule antagonists, cell-based qHTS assay (AID 1963586). Note: nearly all actives have a fitted effect of over 45% in size. Note: potency is the fitted concentration of half-maximal effect. A digest of the protocol: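 Antagonist-mode intracellular calcium assay: DOI (4 nM) added after 5 min compound pre-incubation at room temperature to dye-loaded HTR2A-CHO cells. Fluorescence followed for 3 min, sampled every second.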
Sequence of 5-hydroxytryptamine receptor 2A (Homo sapiens) (P28223 whole entry, looked up): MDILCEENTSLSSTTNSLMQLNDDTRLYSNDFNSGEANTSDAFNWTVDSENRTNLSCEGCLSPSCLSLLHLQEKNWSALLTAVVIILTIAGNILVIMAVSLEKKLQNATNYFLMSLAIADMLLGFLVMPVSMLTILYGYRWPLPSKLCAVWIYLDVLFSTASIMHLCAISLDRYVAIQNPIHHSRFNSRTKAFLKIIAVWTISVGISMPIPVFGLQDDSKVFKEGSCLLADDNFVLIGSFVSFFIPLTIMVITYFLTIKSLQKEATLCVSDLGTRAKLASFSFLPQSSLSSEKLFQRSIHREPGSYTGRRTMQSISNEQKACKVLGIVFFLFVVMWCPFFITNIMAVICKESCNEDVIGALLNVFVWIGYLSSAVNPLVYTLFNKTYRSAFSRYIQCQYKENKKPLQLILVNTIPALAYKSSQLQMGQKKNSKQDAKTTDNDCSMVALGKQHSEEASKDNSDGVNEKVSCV

Experiment [10] deals with Muscarinic acetylcholine receptor M1 (Homo sapiens) (UniProt P11229). The experiment is described as follows: Cholinergic receptor muscarinic 1 (CHRM1) small molecule agonists, cell-based qHTS assay (AID 1963589). Note: nearly all actives have a fitted effect of over 35% in size. The essentials:
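Each compound was tested at 15 concentrations across three independent runs on dye-loaded CHO cells stably expressing human CHRM1, reading intracellular calcium fluorescence kinetically at 1 sec intervals.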

Experiment [11] is described as follows: cAMP Responsive Elements (CRE) small molecule antagonists, cell-based qHTS assay (AID 1963591; active = well fitted inhibition curve with a large enough effect in the signal ratio in the repeat runs, not every such curve was filed as active; the % refers to the signal ratio). A digest of the protocol:
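Inhibition of NKH477-driven (0.25 uM final) CRE-beta-lactamase signal in HEK293T cells, 3 h compound exposure at 37 °C, detected by FRET substrate fluorescence.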

Experiment [12] addresses Beta-2 adrenergic receptor (Homo sapiens) (UniProt P07550). Put plainly: Adrenergic beta2 receptor (ADRB2) small molecule antagonists, cell-based qHTS assay (AID 1963592). Note: nearly all actives have a fitted effect of over 50% in size. Note: potency is the fitted concentration of half-maximal effect. A digest of the protocol: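 Cells (CHO, stable ADRB2 overexpression) incubated 18-20hr at 37C; compounds added from DMSO; agonist mix (1nM isoproterenol, 100uM IBMX, 25uM Ro-20-1724) added; 0.5hr RT; d2-cAMP and anti-cAMP-cryptate added; 1hr RT; 665/615 nm read.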

The target is the same in experiment [13]. Put plainly: Adrenergic beta2 receptor (ADRB2) small molecule agonists, cell-based qHTS assay (AID 1963593).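 Note: CHO cells stably overexpressing human ADRB2.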 The essentials:
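CHO cells stably over-expressing ADRB2 were plated overnight at 37C, then dosed with compounds plus a stimulation mix containing 100uM IBMX and 25uM Ro-20-1724 for 0.5hr at room temperature. cAMP was measured by HTRF competition, 1hr.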

The target in experiment [14] is D(2) dopamine receptor (Homo sapiens) (UniProt P14416). Put plainly: Dopamine D2 receptor (DRD2) small molecule antagonists, cell-based qHTS assay (AID 1963595; active = well fitted inhibition curve with a large enough effect in the signal ratio in the repeat runs, with a control signal flat; the % refers to the signal ratio). A digest of the protocol:
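HEK293 cells stably expressing DRD2, preincubated with 0.1 mM Ro20-1724 and compounds 10 min, were stimulated with 200 nM NKH477 plus 12 nM quinpirole for 30 min at room temperature; cAMP measured by HTRF (665/620 nm).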

The nature of experiment [15]: p53 small molecule agonists, cell-based qHTS assay with rat liver microsomes: qHTS cell viability counter screen (AID 1963580). Note: nearly all actives have a fitted effect of over 45% in size. A digest of the protocol:
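Intracellular ATP, by CellTiter-Glo luminescence, defines viability. HCT-116 p53RE-bla cells, 4,000 per well, were compound-treated in the presence of rat liver microsomes and NADPH for 16 h at 37 C.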

For experiment [16], the target named is 5-hydroxytryptamine receptor 2A (Homo sapiens) (UniProt P28223). Put plainly: 5-hydroxytryptamine receptor 2A (HTR2A) small molecule agonists, cell-based qHTS assay (AID 1963587). Note: nearly all actives have a fitted effect of over 30% in size. The essentials:
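Kinetic calcium-flux fluorescence (2 min, 1 sec intervals) after compound addition in agonist mode. HTR2A-CHO cells were cultured 18 h, then dye-loaded 1 h at 37 C.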

Experiment [17] addresses Muscarinic acetylcholine receptor M1 (Homo sapiens) (UniProt P11229). Put plainly: Cholinergic receptor muscarinic 1 (CHRM1) small molecule antagonists, cell-based qHTS assay (AID 1963588). Note: nearly all actives have a fitted effect of over 40% in size. A digest of the protocol:
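CHRM1-CHO calcium-flux assay, antagonist mode. Cells were seeded 18 h, dye-loaded 1 h at 37 C and given compound for 5 min at RT, then acetylcholine was added at 50nM. FDSS fluorescence was read 3 min; 15 concentrations, three runs.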

Experiment [18] addresses D(2) dopamine receptor (Homo sapiens) (UniProt P14416). Put plainly: Dopamine D2 receptor (DRD2) small molecule agonists, cell-based qHTS assay (AID 1963594). Note: nearly all actives have a fitted effect of over 35% in size. A digest of the protocol: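 cAMP accumulation in DRD2-HEK293 cells measured by HTRF after 1 h detection; compounds added 10 min before NKH477 (200nM […]) forskolin-analogue stimulation, 30 min at room temperature, with Ro20-1724 present at 0.1 mM final.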

Experiment [19] in a line: p53 small molecule agonists, cell-based qHTS assay with rat liver microsomes (AID 1963578). The essentials:
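p53RE-bla cells were exposed to compounds together with rat liver microsomes (0.5 mg/mL final) and NADPH (0.5 mg/mL final) for 16 h at 37 C, then read by LiveBLAzer beta-lactamase fluorescence after 2 h at room temperature.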

The nature of experiment [20]: cAMP Responsive Elements (CRE) small molecule agonists, cell-based qHTS assay (AID 1963590). The essentials: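 Cell line: CRE-bla HEK 293T; medium DMEM/10% dialyzed FBS/0.1 mM NEAA/1 mM pyruvate/25 mM HEPES; 3 h compound exposure; beta-lactamase FRET readout after 2 h substrate loading at RT.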

Each structure is given as a SMILES string. Inconclusive results are not listed. Activity calls are given as the source filed them. Unless noted, calls come from the whole dose curve.

Sequence of KiSS-1 receptor (Homo sapiens) (Q969F8 whole entry, looked up): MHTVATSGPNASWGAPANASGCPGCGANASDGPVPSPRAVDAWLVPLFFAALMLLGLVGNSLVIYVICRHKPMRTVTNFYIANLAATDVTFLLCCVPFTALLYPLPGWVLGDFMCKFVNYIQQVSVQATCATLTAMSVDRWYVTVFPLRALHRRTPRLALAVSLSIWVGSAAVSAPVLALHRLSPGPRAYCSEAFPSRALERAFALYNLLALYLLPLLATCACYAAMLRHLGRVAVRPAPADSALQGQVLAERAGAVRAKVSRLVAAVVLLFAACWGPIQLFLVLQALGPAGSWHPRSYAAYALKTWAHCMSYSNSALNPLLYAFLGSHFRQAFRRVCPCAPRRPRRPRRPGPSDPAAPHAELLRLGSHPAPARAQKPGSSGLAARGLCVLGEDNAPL
Sequence of Beta-2 adrenergic receptor (Homo sapiens) (P07550 whole entry, looked up): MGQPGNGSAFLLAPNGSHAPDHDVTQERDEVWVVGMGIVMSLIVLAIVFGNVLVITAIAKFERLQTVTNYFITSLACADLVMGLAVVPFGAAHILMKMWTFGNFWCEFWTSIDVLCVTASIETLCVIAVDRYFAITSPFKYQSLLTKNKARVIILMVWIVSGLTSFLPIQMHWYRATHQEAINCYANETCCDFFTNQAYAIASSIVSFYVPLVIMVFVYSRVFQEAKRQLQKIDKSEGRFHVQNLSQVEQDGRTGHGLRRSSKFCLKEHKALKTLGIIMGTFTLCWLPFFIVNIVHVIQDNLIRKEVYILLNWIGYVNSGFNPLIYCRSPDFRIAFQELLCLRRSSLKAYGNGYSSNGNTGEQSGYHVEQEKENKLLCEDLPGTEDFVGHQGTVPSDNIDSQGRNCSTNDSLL
Sequence of Gonadotropin-releasing hormone receptor (Homo sapiens) (P30968 whole entry, looked up): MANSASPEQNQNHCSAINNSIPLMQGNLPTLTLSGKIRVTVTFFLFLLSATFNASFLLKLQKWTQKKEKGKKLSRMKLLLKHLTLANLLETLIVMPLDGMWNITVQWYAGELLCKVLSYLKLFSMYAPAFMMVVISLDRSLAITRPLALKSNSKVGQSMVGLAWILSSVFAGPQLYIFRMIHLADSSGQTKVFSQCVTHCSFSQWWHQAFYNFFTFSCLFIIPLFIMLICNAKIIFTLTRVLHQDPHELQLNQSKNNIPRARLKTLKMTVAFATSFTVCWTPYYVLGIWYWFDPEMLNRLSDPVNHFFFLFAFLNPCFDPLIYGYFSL
Sequence of D(2) dopamine receptor (Homo sapiens) (P14416 whole entry, looked up): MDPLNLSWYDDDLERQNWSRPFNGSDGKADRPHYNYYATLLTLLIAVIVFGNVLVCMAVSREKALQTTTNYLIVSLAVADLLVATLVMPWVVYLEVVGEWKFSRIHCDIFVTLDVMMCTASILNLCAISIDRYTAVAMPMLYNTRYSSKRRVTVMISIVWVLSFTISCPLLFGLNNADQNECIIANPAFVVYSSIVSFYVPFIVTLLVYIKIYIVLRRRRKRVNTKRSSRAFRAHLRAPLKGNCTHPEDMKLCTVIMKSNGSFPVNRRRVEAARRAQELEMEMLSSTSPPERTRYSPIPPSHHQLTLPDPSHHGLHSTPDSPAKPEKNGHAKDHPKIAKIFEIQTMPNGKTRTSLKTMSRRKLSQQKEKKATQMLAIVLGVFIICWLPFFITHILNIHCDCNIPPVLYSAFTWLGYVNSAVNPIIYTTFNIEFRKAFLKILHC
Sequence of Muscarinic acetylcholine receptor M1 (Homo sapiens) (P11229 whole entry, looked up): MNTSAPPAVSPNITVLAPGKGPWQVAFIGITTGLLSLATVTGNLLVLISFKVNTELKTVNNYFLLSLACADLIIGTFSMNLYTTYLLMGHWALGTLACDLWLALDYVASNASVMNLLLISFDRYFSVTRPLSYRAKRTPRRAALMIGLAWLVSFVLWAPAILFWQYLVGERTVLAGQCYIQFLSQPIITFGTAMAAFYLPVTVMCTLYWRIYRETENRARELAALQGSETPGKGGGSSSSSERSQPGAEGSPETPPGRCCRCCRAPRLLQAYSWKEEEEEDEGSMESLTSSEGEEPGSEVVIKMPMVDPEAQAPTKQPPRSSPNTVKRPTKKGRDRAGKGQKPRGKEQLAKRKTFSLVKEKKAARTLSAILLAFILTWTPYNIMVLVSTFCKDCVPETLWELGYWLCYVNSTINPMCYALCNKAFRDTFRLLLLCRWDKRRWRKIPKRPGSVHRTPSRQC

Consider `O=C(CC(=O)c1ccccc1)c1ccccc1`, for which the Potency in experiment [1] was 32.9 µM (active). Besides, the Potency result in [2], in experiment [3], in experiment [4], in [5], in experiment [6] and in [7] was “inactive” in each case. In addition, the Potency entry in experiment [8], in experiment [9], in experiment [10], in experiment [11], in experiment [12] and in experiment [13] was “inactive” throughout. In [14], the Potency result is “inactive”.
Regarding `CCO[Si](CC(C)C)(OCC)OCC`, the Potency result in experiment [1], in experiment [2], in [3], in experiment [4], in experiment [5] and in [6] was “inactive” throughout. Further, the Potency result in experiment [15], in experiment [7], in experiment [9], in [16], in experiment [17] and in experiment [10] was “inactive” in each case. Also, the Potency entry in [11], in [12], in experiment [18] and in experiment [14] was “inactive” throughout.
On to `CCN(CC)CCNC(=O)COc1ccc(OC)cc1`, for which the Potency entry in experiment [1], in experiment [2], in experiment [3], in experiment [4], in experiment [19] and in experiment [6] was “inactive” throughout. Besides, the Potency result in [15], in experiment [7], in [8], in experiment [9], in experiment [16] and in [17] was “inactive” each time. The Potency entry in experiment [10], in [20], in experiment [11], in experiment [13], in experiment [18] and in experiment [14] was “inactive” each time.
`COc1cc(C=C2CCC/C(=C\c3ccc(O)c(OC)c3)C2=O)ccc1O`: the figures for the Potency in experiment [1], in experiment [7] and in [9] were 6.68 µM (active), 14.1 µM (active) and 18.3 µM (active), respectively. For the same compound, the Potency entry in [2], in experiment [3], in [4], in experiment [5], in experiment [6] and in experiment [8] was “inactive” in each case. Besides, the Potency result in experiment [17], in [10], in experiment [12], in [13], in experiment [18] and in experiment [14] was “inactive” each time.
For the compound `CCCCCC=CCC=CCCCCCCCC(=O)OCC`, in experiment [1], the Potency is 29.8 µM (active). Besides, the Potency entry in [2], in experiment [3], in experiment [4], in experiment [19], in [6] and in experiment [15] was “inactive” each time. In addition, the Potency entry in experiment [7], in [8], in experiment [9], in experiment [16], in [17] and in experiment [10] was “inactive” each time. Also, the Potency result in [12] and in experiment [14] was “inactive” each time.
As for `O=C(Nc1ccccc1)c1cc(Cl)ccc1O`, the Potency was 13.7 µM (active) in experiment [1], 12.3 µM (active) in [4], 40.8 µM (active) in [7] and 61.1 µM (active) in [12]. Besides, the Potency result in experiment [2], in experiment [3], in experiment [5], in experiment [9], in experiment [16] and in experiment [17] was “inactive” each time. Besides, the Potency entry in experiment [10], in [18] and in [14] was “inactive” each time.
As to `Oc1c(Cl)cc(Cl)c2cccnc12`, the Potency in [1] is 0.188 µM (active). For the same compound, the Potency entry in experiment [2], in [3], in experiment [4], in experiment [5], in experiment [6] and in [15] was “inactive” each time. Also, the Potency result in experiment [7], in experiment [9], in experiment [17], in experiment [10], in experiment [12] and in [18] was “inactive” in each case. Further, the Potency result in [14] was “inactive”.
In the case of `CCOc1ccccc1OCC1CNCCO1` (centres undefined), the Potency entry in experiment [1], in experiment [2], in [3], in [4], in experiment [19] and in experiment [6] was “inactive” each time. For the same compound, the Potency result in [15], in experiment [7], in experiment [8], in [17], in experiment [10] and in experiment [20] was “inactive” in each case. Also, the Potency result in experiment [11] and in experiment [14] was “inactive” in each case.
